# Measurements as given in ChEMBL document CHEMBL1961873, “Compounds: GSK PKIS; Assays: Nanosyn kinase panel” (2012).
# How the values were obtained:
# [1] = molecular target: High affinity nerve growth factor receptor (Homo sapiens) (UniProt P04629); details: at 1 µM;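 further: each value is the mean percent inhibition of TRKA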
# [2] = molecular target: BDNF/NT-3 growth factors receptor (Homo sapiens) (UniProt Q16620); details: at 0.1 µM
# [3] = molecular target: BDNF/NT-3 growth factors receptor (Homo sapiens) (UniProt Q16620); details: at 1 µM
# [4] = molecular target: NT-3 growth factor receptor (Homo sapiens) (UniProt Q16288); details: at 0.1 µM
# [5] = molecular target: NT-3 growth factor receptor (Homo sapiens) (UniProt Q16288); details: at 1 µM
# [6] = molecular target: T1, Tyrosine-protein kinase TXK (Homo sapiens) (UniProt P42681); details: at 0.1 µM
# T1 sequence (whole entry): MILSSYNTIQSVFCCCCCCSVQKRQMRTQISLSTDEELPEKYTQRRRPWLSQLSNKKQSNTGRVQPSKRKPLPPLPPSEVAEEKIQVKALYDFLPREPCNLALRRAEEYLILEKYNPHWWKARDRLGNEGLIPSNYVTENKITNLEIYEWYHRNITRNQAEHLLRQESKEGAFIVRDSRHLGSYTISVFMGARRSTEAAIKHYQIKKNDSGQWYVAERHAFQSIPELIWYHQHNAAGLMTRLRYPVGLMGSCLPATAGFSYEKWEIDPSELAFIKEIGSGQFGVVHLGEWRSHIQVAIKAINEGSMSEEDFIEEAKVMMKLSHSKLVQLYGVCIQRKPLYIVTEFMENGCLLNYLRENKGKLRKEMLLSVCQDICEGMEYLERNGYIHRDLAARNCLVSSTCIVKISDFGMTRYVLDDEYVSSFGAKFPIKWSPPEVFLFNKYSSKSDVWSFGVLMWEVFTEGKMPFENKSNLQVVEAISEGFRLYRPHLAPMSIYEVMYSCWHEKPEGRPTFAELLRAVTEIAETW
# [7] = molecular target: T1, Tyrosine-protein kinase TXK (Homo sapiens); details: at 1 µM
# [8] = molecular target: Non-receptor tyrosine-protein kinase TYK2 (Homo sapiens) (UniProt P29597); details: at 0.1 µM;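 further: each value is a mean of the inhibition readings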
# [9] = molecular target: T2, Dual specificity protein kinase TTK (Homo sapiens) (UniProt P33981); details: at 1 µM;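 further: reported figures are mean TTK inhibition at 1 µM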
# T2 sequence (whole entry): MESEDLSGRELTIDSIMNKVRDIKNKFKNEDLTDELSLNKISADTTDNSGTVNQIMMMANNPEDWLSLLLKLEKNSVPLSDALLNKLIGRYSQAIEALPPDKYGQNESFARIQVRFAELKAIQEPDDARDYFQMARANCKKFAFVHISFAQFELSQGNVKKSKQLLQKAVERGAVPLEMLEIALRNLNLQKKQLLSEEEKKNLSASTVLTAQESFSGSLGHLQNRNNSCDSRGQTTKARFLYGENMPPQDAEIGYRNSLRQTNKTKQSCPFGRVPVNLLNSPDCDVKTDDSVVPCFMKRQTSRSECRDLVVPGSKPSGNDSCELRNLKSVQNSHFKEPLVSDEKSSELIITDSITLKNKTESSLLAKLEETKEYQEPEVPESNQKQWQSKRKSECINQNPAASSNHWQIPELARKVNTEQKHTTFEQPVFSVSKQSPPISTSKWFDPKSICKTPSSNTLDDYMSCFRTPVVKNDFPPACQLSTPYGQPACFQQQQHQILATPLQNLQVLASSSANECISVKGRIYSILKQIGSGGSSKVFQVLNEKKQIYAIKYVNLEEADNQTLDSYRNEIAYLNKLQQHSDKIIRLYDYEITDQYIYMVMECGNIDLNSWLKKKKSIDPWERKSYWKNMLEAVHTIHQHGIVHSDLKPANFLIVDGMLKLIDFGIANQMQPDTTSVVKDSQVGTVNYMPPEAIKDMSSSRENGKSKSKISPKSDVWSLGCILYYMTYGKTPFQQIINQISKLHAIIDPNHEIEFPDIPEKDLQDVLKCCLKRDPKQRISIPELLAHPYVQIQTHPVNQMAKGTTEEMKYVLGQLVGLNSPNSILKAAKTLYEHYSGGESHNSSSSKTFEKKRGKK
# [10] = molecular target: T3, Aurora kinase A (Homo sapiens) (UniProt O14965); details: at 0.1 µM;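 further: each reported value is a mean percent inhibition of Aurora-A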
# T3 sequence (whole entry): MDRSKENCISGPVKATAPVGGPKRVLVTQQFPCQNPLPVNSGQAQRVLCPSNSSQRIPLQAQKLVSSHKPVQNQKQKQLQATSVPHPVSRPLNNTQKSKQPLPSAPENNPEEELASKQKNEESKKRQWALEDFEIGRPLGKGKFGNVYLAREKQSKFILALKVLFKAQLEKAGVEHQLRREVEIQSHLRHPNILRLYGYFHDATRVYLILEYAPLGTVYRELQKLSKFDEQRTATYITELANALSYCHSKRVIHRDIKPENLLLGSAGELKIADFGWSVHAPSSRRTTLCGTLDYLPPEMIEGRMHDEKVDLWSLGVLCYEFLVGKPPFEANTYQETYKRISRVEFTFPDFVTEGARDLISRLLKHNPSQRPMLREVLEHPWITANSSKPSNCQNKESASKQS
# Sequence of NT-3 growth factor receptor (Homo sapiens) (Q16288 32-839 limits assumed): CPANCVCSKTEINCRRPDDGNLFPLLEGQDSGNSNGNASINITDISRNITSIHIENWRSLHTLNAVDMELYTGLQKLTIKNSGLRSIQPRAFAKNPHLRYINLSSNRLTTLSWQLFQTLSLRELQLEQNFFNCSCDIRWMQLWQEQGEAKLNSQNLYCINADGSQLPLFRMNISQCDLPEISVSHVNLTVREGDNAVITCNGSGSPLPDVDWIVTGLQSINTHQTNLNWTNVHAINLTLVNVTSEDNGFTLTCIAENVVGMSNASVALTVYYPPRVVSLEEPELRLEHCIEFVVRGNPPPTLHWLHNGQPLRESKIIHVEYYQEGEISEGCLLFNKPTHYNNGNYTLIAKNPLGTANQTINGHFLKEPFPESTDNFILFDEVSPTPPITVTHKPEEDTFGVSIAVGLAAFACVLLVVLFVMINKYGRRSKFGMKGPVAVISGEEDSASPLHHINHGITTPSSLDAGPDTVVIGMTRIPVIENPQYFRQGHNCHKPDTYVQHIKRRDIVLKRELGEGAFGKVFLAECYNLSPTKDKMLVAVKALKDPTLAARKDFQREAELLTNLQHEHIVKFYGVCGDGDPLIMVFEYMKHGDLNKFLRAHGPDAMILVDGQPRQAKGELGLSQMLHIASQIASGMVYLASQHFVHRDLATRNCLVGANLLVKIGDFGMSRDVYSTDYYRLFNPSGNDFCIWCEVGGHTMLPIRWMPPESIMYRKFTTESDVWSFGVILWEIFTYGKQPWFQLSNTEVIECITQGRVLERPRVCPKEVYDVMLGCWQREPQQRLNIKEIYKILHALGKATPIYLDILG
# Sequence of High affinity nerve growth factor receptor (Homo sapiens) (P04629 33-796 limits assumed): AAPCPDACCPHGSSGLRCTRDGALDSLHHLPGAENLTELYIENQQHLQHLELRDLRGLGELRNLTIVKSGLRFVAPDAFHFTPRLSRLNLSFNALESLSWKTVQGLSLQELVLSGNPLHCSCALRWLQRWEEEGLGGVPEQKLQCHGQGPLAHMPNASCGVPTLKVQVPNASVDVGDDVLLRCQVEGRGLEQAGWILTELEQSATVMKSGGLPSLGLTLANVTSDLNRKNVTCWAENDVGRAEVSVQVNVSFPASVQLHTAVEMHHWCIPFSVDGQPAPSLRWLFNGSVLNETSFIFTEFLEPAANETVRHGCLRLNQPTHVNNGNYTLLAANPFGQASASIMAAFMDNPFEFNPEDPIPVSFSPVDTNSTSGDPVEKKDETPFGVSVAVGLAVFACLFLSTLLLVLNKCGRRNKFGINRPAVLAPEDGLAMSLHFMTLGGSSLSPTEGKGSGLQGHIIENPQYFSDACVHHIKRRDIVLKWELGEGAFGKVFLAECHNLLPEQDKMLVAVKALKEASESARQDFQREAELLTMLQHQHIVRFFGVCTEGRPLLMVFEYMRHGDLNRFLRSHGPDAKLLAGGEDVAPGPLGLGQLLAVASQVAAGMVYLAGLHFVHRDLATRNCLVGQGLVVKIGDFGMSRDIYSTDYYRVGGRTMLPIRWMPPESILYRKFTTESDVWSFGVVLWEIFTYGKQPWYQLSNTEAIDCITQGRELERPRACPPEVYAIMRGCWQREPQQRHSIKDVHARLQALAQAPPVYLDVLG
# Sequence of Non-receptor tyrosine-protein kinase TYK2 (Homo sapiens) (P29597 whole entry): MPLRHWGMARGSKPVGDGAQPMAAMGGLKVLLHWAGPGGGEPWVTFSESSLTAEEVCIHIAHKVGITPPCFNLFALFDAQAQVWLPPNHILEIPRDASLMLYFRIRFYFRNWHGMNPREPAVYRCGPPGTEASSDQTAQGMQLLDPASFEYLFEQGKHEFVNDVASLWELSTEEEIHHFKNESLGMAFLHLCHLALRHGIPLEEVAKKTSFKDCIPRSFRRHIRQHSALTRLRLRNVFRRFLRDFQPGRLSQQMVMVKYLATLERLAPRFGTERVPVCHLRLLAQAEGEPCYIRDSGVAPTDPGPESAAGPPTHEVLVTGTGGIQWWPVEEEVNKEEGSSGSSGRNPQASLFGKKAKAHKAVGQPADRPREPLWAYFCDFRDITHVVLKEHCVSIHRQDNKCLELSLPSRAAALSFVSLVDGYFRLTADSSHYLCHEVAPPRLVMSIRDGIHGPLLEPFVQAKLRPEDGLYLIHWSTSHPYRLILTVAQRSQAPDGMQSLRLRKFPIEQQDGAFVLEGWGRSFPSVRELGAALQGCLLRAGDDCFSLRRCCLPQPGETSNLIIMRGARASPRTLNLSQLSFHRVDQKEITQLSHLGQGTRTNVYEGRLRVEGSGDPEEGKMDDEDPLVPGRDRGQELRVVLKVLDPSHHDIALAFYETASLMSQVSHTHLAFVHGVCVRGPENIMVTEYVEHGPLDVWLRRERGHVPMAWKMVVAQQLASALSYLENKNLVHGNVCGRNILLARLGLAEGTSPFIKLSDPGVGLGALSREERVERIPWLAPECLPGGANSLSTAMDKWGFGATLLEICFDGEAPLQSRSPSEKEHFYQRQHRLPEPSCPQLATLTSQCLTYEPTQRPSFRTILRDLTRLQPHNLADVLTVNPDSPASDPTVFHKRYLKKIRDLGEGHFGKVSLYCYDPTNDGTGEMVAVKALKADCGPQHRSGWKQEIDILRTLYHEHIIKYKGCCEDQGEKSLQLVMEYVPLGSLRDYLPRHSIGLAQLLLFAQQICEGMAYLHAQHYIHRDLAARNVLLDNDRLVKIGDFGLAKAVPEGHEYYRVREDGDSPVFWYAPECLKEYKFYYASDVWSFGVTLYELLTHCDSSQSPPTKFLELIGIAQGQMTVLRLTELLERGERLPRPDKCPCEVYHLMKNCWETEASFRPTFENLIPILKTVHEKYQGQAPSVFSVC
# Sequence of BDNF/NT-3 growth factors receptor (Homo sapiens) (Q16620 32-822 limits assumed): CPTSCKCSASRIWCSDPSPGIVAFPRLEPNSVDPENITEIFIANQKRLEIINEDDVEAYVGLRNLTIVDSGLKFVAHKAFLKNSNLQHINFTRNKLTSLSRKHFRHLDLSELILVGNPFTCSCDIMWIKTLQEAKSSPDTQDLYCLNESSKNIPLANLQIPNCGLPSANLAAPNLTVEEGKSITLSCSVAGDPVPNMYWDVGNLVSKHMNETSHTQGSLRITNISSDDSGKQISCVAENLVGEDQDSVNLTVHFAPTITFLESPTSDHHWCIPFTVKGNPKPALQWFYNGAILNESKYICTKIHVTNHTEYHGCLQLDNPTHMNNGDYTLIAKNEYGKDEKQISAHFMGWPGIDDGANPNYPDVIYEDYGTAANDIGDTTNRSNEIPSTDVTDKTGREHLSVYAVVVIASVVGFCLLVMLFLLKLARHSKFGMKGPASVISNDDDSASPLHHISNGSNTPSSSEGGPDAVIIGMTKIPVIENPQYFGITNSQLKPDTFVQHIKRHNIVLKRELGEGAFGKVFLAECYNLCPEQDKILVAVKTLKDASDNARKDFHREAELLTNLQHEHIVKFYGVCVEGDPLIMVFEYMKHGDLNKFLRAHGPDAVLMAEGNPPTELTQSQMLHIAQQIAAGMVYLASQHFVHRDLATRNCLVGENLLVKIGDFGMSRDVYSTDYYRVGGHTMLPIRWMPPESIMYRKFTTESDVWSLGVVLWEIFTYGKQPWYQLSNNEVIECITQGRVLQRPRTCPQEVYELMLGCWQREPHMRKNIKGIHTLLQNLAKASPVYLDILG
Compound,inhibition [1],inhibition [2],inhibition [3],inhibition [4],inhibition [5],inhibition [6],inhibition [7],inhibition [8],inhibition [9],inhibition [10]
Clc1ccc(-c2nn3ncccc3c2-c2ccnc(Nc3ccccc3)n2)cc1,6%,2.34%,3.72%,1.69%,2.21%,3.54%,14.9%,0.28%,4.5%,0.9%
COc1cccc(-n2ncc3c(N/N=C/c4ccc(F)cc4)ncnc32)c1,4.65%,3.34%,4.5%,3.31%,6.74%,4.3%,8.25%,-4.95%,10.9%,2.1%
CCc1nn2ncccc2c1-c1ccnc(NC2CC2)n1,2.38%,-0.25%,2.68%,1.72%,1.87%,3.61%,3.63%,-2%,6.05%,3.98%
COc1ccc(-c2oc3ncnc(N)c3c2-c2ccc(NC(=O)Nc3cc(C(F)(F)F)ccc3F)cc2)cc1,98.4%,88.4%,101%,87.2%,98.5%,3.68%,8.48%,-5.26%,14.6%,1.73%
Cc1ccc2c(-c3ccnc(Nc4ccccc4)n3)c(-c3ccc(F)cc3)nn2n1,31.6%,5.12%,20.2%,4.3%,11.8%,8.09%,31.4%,-4.65%,6.11%,3.75%
N#Cc1c(NC(=O)CN2CCOCC2)sc2c1CCCC2,0.84%,2.29%,4.03%,2.17%,2.8%,2.2%,3.56%,-1.25%,12.8%,2.73%
COC(=O)Nc1nc2ccc(S(=O)(=O)c3ccc(NC(=O)Nc4cc(C(F)(F)F)ccc4F)cc3)cc2[nH]1,2.05%,0.88%,3.21%,1.98%,3.91%,2.55%,4.65%,-1.55%,10.5%,3.13%
CCOc1ccc2c(-c3ccnc(Nc4cccc(C(F)(F)F)c4)n3)cnn2n1,0.26%,0.03%,2.11%,0.07%,3.18%,-0.13%,3.47%,-0.74%,4.11%,1.41%
CCNC(=O)O[C@H]1CN[C@H](C#Cc2cc3ncnc(Nc4ccc(OCc5cccc(F)c5)c(Cl)c4)c3s2)C1,3.06%,3.01%,1.6%,2.47%,1.74%,3.06%,3.99%,-3.3%,10.4%,1.24%
CC(C)COC(=O)c1ccc2c(c1)/C(=C/Nc1ccc(S(N)(=O)=O)cc1)C(=O)N2,30.4%,6.02%,40.2%,8.8%,48.5%,1.73%,4.75%,3.35%,70.1%,3.84%
[O-][S+]1CCN(Cc2ccc(-c3ccc4ncnc(Nc5ccc(OCc6cccc(F)c6)c(Cl)c5)c4c3)o2)CC1,3.26%,3.51%,2.84%,2.99%,3.32%,-0.35%,5.13%,-1.86%,13.9%,4.7%
Fc1ccc(-c2nn3ccccc3c2-c2ccncc2)cc1,0.45%,0.38%,0.3%,-0.15%,-0.76%,2.39%,7.59%,0.8%,2.44%,1.94%
CCn1c(-c2nonc2N)nc2ccccc21,2.11%,1.05%,-0.82%,0.03%,0.89%,3.75%,6.72%,-1.66%,7.51%,2.42%
CCn1c(-c2nonc2N)nc2c(C#CC(C)(C)O)nc(OC[C@H](N)c3ccccc3)cc21,3.54%,1.58%,2.5%,1.64%,6.42%,7.32%,3.73%,-2.11%,11.2%,2.4%
NS(=O)(=O)c1ccc(Nc2ncc(-c3ccccc3)o2)cc1,8.51%,5.29%,15.4%,3.31%,16.7%,4.63%,5.69%,-1.15%,13.2%,8.3%
CS(=O)(=O)CCNCc1ccc(-c2ccc3ncnc(Nc4ccc(OCc5ccccc5)c(C(F)(F)F)c4)c3c2)o1,-0.59%,2.63%,2.63%,2.74%,1.42%,-2.21%,4.38%,-7.44%,9.83%,2.91%
CCCN1CCC(c2ccc(Nc3nc(Nc4cc(F)ccc4C(N)=O)c4cc[nH]c4n3)c(OC)c2)CC1,3.87%,4.25%,9.14%,2.83%,7.22%,3.85%,6.29%,-2.8%,83%,2.78%

Compound,inhibition [1],inhibition [2],inhibition [3],inhibition [4],inhibition [5],inhibition [6],inhibition [7],inhibition [8],inhibition [9],inhibition [10]
COC(=O)Nc1nc2ccc(Oc3ccc(NC(=O)Nc4cccc(Cl)c4)cc3)cc2[nH]1,41.6%,8.53%,22%,11.7%,26.1%,0.76%,2.29%,2%,3.42%,2.85%
COc1cc2c(cc1Nc1nc(Nc3ccsc3C(N)=O)c3cc[nH]c3n1)N(C(=O)CN(C)C)CCC2(C)C,13.6%,3.72%,11.4%,4.08%,11.6%,2.02%,4.22%,-4.11%,49.6%,3.59%
COc1cc(N2CCN(C(C)C)CC2)ccc1Nc1nc(Nc2ccc(F)cc2C(N)=O)c2cc[nH]c2n1,4.26%,-0.6%,3.09%,-0.87%,-0.43%,8.7%,5.7%,-1.63%,85.6%,2.91%
FC(F)(F)c1cccc(-c2nn3ncccc3c2-c2ccnc(Nc3ccc4c(c3)OCCO4)n2)c1,3.48%,1.94%,3.39%,0.62%,3.72%,3.11%,9%,-2.27%,14.6%,2.64%
CCn1c(-c2nonc2N)nc2cnc(Oc3cccc(NC(=O)c4ccc(N(C)C)cc4)c3)cc21,-1.16%,0.09%,0.73%,-0.04%,1.6%,1.57%,3.29%,-5.17%,2.67%,6.99%
CN1CCC(n2cnc(-c3ccc(F)cc3)c2-c2ccnc(N)n2)CC1,3.59%,0.4%,6.74%,3.47%,8.74%,2.63%,6.31%,-2.21%,-7.5%,4.64%
CN1CCC(n2cnc(-c3ccc(F)cc3)c2-c2ccnc(Nc3ccccc3)n2)CC1,1.74%,0.31%,1.95%,1.52%,3.75%,3.25%,5.32%,1.84%,8.53%,2.13%
COc1ccc(CNC(=O)c2ccc(-c3cc(-c4nnc(C)o4)ccc3C)cc2)cc1,-1.3%,1.54%,4.36%,2.79%,5.45%,3.95%,3.7%,0.15%,6.7%,-0.94%
Cc1cccc2c1NC(=O)/C2=N\Nc1ccc(S(N)(=O)=O)cc1,1.49%,2.26%,1.7%,0.44%,6.52%,4.98%,6.66%,-2.96%,9.17%,3.73%
Nc1nc(-c2ccc(F)cc2)c(-c2ccc3ncccc3n2)s1,4.77%,4.19%,3.45%,3.72%,5.31%,3.19%,6%,-2.9%,7.77%,4.14%
CCn1c(-c2nonc2N)nc2c(C#CC(C)(C)O)ncc(OC3CCNCC3)c21,3.24%,1.42%,1.02%,2.31%,-0.14%,6.03%,3.86%,0.42%,7.59%,4.24%
CCN1CCC(CC(=O)Nc2n[nH]c3nnc(-c4cccc(F)c4F)cc23)CC1,-2.79%,0.47%,0.8%,0.17%,0.31%,-0.72%,3.03%,0.26%,1.38%,3.98%
COC(=O)c1sc(-n2cnc3cc(OC)c(OC)cc32)cc1OCc1ccccc1C(F)(F)F,3.03%,5.22%,14.9%,3.71%,16.9%,2.16%,7.15%,-1.4%,17.2%,4.18%
COc1cccc(-c2c[nH]c3c(N/N=C/c4ccncc4)ncnc23)c1,7.45%,2.41%,19.4%,4.04%,23.3%,4.87%,16.8%,1.21%,10.6%,4.07%
COc1cc(Nc2nccc(Nc3ccc4c(C)n[nH]c4c3)n2)cc(OC)c1OC,64.1%,4.63%,41%,-0.03%,17.3%,23.9%,61.9%,-1.55%,8.41%,10.2%
Fc1ccc(-c2nn3ncccc3c2-c2ccnc(Nc3ccc4c(c3)OCCO4)n2)cc1,16.7%,4.94%,12.8%,3.72%,8.83%,10.8%,38%,-8.76%,19.2%,2.98%
Fc1cccc(COc2ccc(Nc3ncnc4sc(-c5ccco5)cc34)cc2Cl)c1,0.66%,3.36%,3.82%,3.74%,3.88%,-1.45%,3.65%,-2.62%,6.39%,2.5%
